Among all 2,300 compounds or so, about 30 (1%) were called active.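 Rule for the calls: active = activation of at least 30% at 10 µM; inactive = the rest.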 The list is a sample of the results.
Experiment: spectral interference with molecular beacon fluorescence, confirmation, artefact control for DNMT1 inhibitor project, biochemical, fluorescent molecular beacon, single concentration (AID 602387);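 note: DNMT1 catalytic domain with a HinP1I cleavage step and a FAM/dabcyl DNA beacon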
Settings: DNMT1 molecular beacon spectral interference counterscreen, fluorescence 485/520; at 10 µM; hits give high values

Row | Compound | activation (fluorescence interference)
1 | CCN(C(=O)CSc1nc(N)cc(=O)[nH]1)C1CCS(=O)(=O)C1 (centres undefined) | 2.08% (inactive)
2 | O=C(NNc1ccccn1)c1ccc(Cl)nc1 | 1.8% (inactive)
3 | Cc1ccc(-c2nnc(-c3ccc(NC(=O)c4cccs4)cc3)o2)cc1 | -3.03% (inactive)
4 | Cc1ccc(CNC(=O)CSc2nnc3c(n2)[nH]c2ccc(F)cc23)cc1 | 3.05% (inactive)
5 | O=C(CCNC(=O)c1ccccc1)NN=Cc1ccc(Br)o1 | 2.53% (inactive)
6 | COc1ccc(CC(=O)Nc2ccc(-c3nnc(-c4ccc(C)cc4)o3)cc2)cc1 | -5.84% (inactive)
7 | O=C(Nc1cccc(F)c1)c1cc(-c2ccco2)nc2ccccc12 | 3.89% (inactive)
8 | N#Cc1ccccc1CN1C(=O)S/C(=C/c2cccn2-c2cccc(C(=O)O)c2)C1=O | 1.4% (inactive)
9 | COc1ccc2c(c1)c(=O)c(C(=O)c1ccc(Cl)cc1)cn2CC(=O)Nc1ccc(F)cc1 | -1.8% (inactive)
10 | CCOC(=O)/C(C#N)=C/c1ccc(OCC(=O)Nc2ccccc2)c(OC)c1 | 6.65% (inactive)
11 | C=CCn1c(=S)[nH]c2scc(-c3ccco3)c2c1=O | -3.16% (inactive)
12 | COc1ccc(C(=O)/C=C/c2ccc(-c3ccccc3)cc2)cc1CSCC(=O)O | -0.97% (inactive)
13 | CN(C)/C=C(/C(=O)c1ccc(Cl)cc1)S(=O)(=O)c1ccccc1 | 1.79% (inactive)
14 | COc1ccc(C(=O)OCC(=O)Nc2cccc(C(C)=O)c2)cc1OC | 8.78% (inactive)
15 | O=C(COC(=O)/C=C/c1cn(-c2ccccc2)nc1-c1cccnc1)Nc1ccc(Cl)cc1Cl | -2.13% (inactive)
16 | c1ccc2cc3c(NCCN4CCOCC4)ccnc3cc2c1 | -0.48% (inactive)
17 | Cc1ccc(C(=O)NNC(=O)c2cc3cc4ccccc4nc3s2)cc1 | 4.21% (inactive)
18 | O=C(Nc1cccc(-c2nc3ccccc3[nH]2)c1)c1ccc(C(=O)Nc2cccc(-c3nc4ccccc4[nH]3)c2)cc1 | -6.94% (inactive)
19 | Cc1ccc2cc(C)c(N3CCC(C)CC3)nc2c1 | 2.52% (inactive)
20 | O=C(Cn1nnc(-c2ccccc2)n1)N/N=C/c1ccc(-c2ccc(Cl)cc2)o1 | 3.12% (inactive)
21 | CCOC(=O)c1c(NC(=S)NC(=O)/C=C/c2cccs2)sc(C)c1C | 2.75% (inactive)
22 | C=CCn1c(=NC(=O)c2ccc(S(=O)(=O)N3CCCC3)cc2)sc2cc(NC(C)=O)ccc21 | -2.75% (inactive)
23 | CCCCCCc1cc2cc(-c3nnc(-c4ccccc4)o3)c(=O)oc2cc1O | -8.15% (inactive)
24 | O=C(c1ccc(CS(=O)(=O)c2ccccc2)o1)N1CCN(c2ccccc2)CC1 | -0.52% (inactive)
25 | O=C1CCCC(O)=C1C=NCCc1ccccc1 | 5.41% (inactive)
26 | COc1cccc(C(=O)Nc2ccc(N3CCCC3)cc2)c1 | 5.04% (inactive)

Row | Compound | activation (fluorescence interference)
27 | c1coc(-c2nc3nc4ccccc4n3nc2-c2ccco2)c1 | 0.5% (inactive)
28 | O=c1[nH]c(/C=C/c2cccc(Br)c2)nc2ccccc12 | -5.42% (inactive)
29 | COc1ccc(Cl)cc1NC(=O)CCS(=O)(=O)c1ccc(Br)cc1 | 3.16% (inactive)
30 | COc1ccc(Cc2nnc(NC(=O)Cc3cccs3)s2)cc1 | -0.3% (inactive)
31 | C=Cc1ccc(C(=O)N2CCCC(CCC(=O)N3CCN(c4ccccn4)CC3)C2)cc1 (centres undefined) | -0.29% (inactive)
32 | CC(=O)Nc1ccc(SCC(=O)NC(=O)c2ccc(Cl)cc2)cc1 | 4.23% (inactive)
33 | CCOc1ccccc1/C=c1\sc2nc(-c3ccco3)nn2c1=O | 3.15% (inactive)
34 | O=C(COC(=O)c1ccccc1O)NCc1ccco1 | 6.37% (inactive)
35 | Cc1cc2nc(-c3ccco3)c(Cc3cccc(F)c3)n2c(C)c1Br | 0.96% (inactive)
36 | COC(=O)CCCCC1=CCC2C(=O)C=C(O)C2C1 (centres undefined) | 10.1% (inactive)
37 | CC(C)(C)NC(=O)CSC(=Nc1ccccc1F)NC#N | 8.71% (inactive)
38 | COc1cc(-c2nnc(NC(=O)CS(=O)(=O)c3ccc(Cl)cc3)o2)cc(OC)c1OC | 5.03% (inactive)
39 | CS(=O)(=O)c1ccc2c(c1)SC1=NC(=O)/C(=C/c3ccco3)C(=N)N12 | 1.32% (inactive)
40 | C=CC[C@@H](CC(=O)N[C@H](CO)Cc1ccccc1)C(=O)N[C@@H](COC(=O)[C@@H](CC=C)Cc1ccc(F)cc1)Cc1c[nH]c2ccccc12 | 10.2% (inactive)
41 | C/C(=N\Nc1ccc(S(N)(=O)=O)cc1[N+](=O)[O-])c1cccs1 | 0.04% (inactive)
42 | Nc1cc2c(cc1Br)-c1ccc(F)cc1C2=O | -1.05% (inactive)
43 | O/N=C1\CC2(Cc3nonc31)OCCO2 | 2.87% (inactive)
44 | Cc1ccccc1-n1cc(CNC(=O)CC2C(=O)NCCN2C/C=C/c2ccccc2)cn1 (centres undefined) | 1.73% (inactive)
45 | Oc1c(C(c2ccco2)N2CCC3(CC2)OCCO3)sc2ncnn12 (centres undefined) | 3.04% (inactive)
46 | CCN1CCN(Cc2nc3c(c(=O)n(C)c(=O)n3C)n2CC(=O)c2ccccc2)CC1 | 2.13% (inactive)
47 | COc1ccc(CC(=O)Nc2ccc(-c3nnc(-c4ccccc4)o3)cc2)cc1 | -2.31% (inactive)
48 | Cc1ccc2[nH]c(=O)c(-c3nc4c(C)cccn4c3NCc3ccco3)cc2c1 | -3.31% (inactive)
49 | CC1CN(C(=O)c2ccccc2NS(=O)(=O)c2cccc([N+](=O)[O-])c2)CC(C)O1 (centres undefined) | 1.08% (inactive)
50 | CCOC(=O)C(NC(=O)CC(C)C)(Nc1sc2c(c1C(N)=O)CCCC2)C(F)(F)F (centres undefined) | 6.15% (inactive)
51 | CC(=O)c1ccc(NC(=O)c2ccc3c(Cl)c4c(nc3c2)CCCC4)cc1 | -4.05% (inactive)
52 | Cc1nnc(N/N=C/c2cccs2)[nH]c1=O | 1.29% (inactive)

Row | Compound | activation (fluorescence interference)
53 | COc1ccc(NC(=O)CN(C)C(=O)c2cc(C3CC3)nn2-c2ccccc2)cc1 | 0.09% (inactive)
54 | Cc1ccc(N=C2NC(=O)/C(=C/C=C/c3ccco3)S2)cc1C | -1.63% (inactive)
55 | O=C(Oc1ccc(-c2nc(-c3ccccn3)no2)cc1)c1ccccc1 | -1.62% (inactive)
56 | CC(=O)Nc1ccccc1Sc1ccc2c3c(cccc13)C(=O)N(c1ccc(C)cc1)C2=O | 2.58% (inactive)
57 | O=C(CN1CCCSc2ccccc21)N1CCN(S(=O)(=O)c2cccc(F)c2)CC1 | 2.83% (inactive)
58 | COc1ccc(NC(=O)CCn2ccnc2)c(OC)c1 | 5.11% (inactive)
59 | COc1ccc2[nH]c(=O)c(-c3noc(-c4ccc(F)cc4)n3)cc2c1 | -3.37% (inactive)
60 | CCc1nn(-c2cc(Oc3cccc4ccccc34)nc(-c3ccccc3)n2)c(N)c1C#N | 1.42% (inactive)
61 | Cc1cc(O)c(C(=O)/C=C/c2c(F)c(F)c(F)c(F)c2F)c(=O)o1 | 6.03% (inactive)
62 | c1ccc2cc3[nH]c(CN4CCCCC4)nc3cc2c1 | 5.49% (inactive)
63 | COc1ccc(OCC(=O)NNC(=O)c2ccc(-c3ccccc3)cc2)cc1 | 1.59% (inactive)
64 | CSc1ccc(CNC(=O)c2ccc(NC(=O)C3=CSCCO3)cc2)cc1 | 4.08% (inactive)
65 | CCOC(=O)N1CC=C2C(C#N)=C(N)C(C#N)(C#N)[C@H](c3cccs3)[C@H]2C1 | 9.6% (inactive)
66 | CCOc1ccc(CN2CCC(n3nccc3NC(=O)C3CC3)CC2)cc1CO | 3.5% (inactive)
67 | O=C(COc1ccc(/C=N/NC(=O)c2ccc(O)cc2)cc1)Nc1ccc([N+](=O)[O-])cc1 | -12.5% (inactive)
68 | CCOc1cc(CN2CCCC(CO)(Cc3ccc(F)cc3F)C2)ccc1OC (centres undefined) | 4.08% (inactive)
69 | CCOc1cc(NC(=O)c2ccco2)c(OCC)cc1NC(=O)COc1ccccc1 | -8.28% (inactive)
70 | CC(Oc1ccccc1)C(=O)Nc1oc(-c2ccco2)c(-c2ccco2)c1C#N (centres undefined) | 0.87% (inactive)
71 | Cc1ccc(/C=C/C(=O)Nc2ccc([N+](=O)[O-])c(NC(=O)/C=C/c3ccc(C)o3)c2)o1 | -0.1% (inactive)
72 | Cc1ccccc1NC(=O)CN1C(=O)N/C(=C\c2cccn2-c2cccc(C(=O)O)c2)C1=O | -2.61% (inactive)
73 | O=C(CCS(=O)(=O)c1ccc(Br)cc1)NCCc1ccc(Cl)cc1 | 1.71% (inactive)
74 | CN(Cc1nc2ccc(F)cc2[nH]1)Cc1nc(CC2CC2)no1 | 5.14% (inactive)
75 | COc1ccc2sc(-c3ccc(S(C)(=O)=O)cc3)c(-c3ccc(C(N)=O)cc3)c2c1 | 4.53% (inactive)
76 | CC1(C(=O)NS(=O)(=O)c2ccccc2)CCN1C(=O)C/C=C/c1ccccc1 (centres undefined) | -0.14% (inactive)
77 | CC(C)(C)N(Cc1ccccc1)C(=O)c1ccncc1 | 4.75% (inactive)
78 | O=C(COC(=O)CCC(=O)c1cccs1)NCc1ccco1 | 2.99% (inactive)

Row | Compound | activation (fluorescence interference)
79 | O=C(COC(=O)c1ccc(F)cc1F)Nc1ncccn1 | 3.67% (inactive)
80 | CN(CCOc1ccccc1)C(=O)c1cc(-c2ccco2)nc2ccccc12 | 3.34% (inactive)
81 | O=C(c1cccs1)N1CCC(c2nc3ccccc3s2)CC1 | 4.65% (inactive)
82 | Cc1onc(-c2ccccc2)c1C(=O)Nc1ccccc1C#N | 3.12% (inactive)
83 | CCC/C=C(\CCC)C(NC(=O)Cc1ccccc1)c1ccc(C(=O)OC)cc1 (centres undefined) | 2.66% (inactive)
84 | COc1ccc(Br)cc1/C=N/Nc1ccc(S(=O)(=O)Nc2ccccc2C(=O)O)cc1[N+](=O)[O-] | -9.44% (inactive)
85 | Cc1ccc(Cc2cncc(O)c2)cc1S(=O)(=O)O | 5.41% (inactive)
86 | CC1(C)Cc2nc3sc4c(SCC(=O)NC(c5ccccc5)c5ccccc5)ncnc4c3cc2CO1 | 1.08% (inactive)
87 | NNc1cccc(C=Cc2ccccc2)cc1=O | -0.89% (inactive)
88 | C=CC1=C(C(=O)O)N2C(=O)[C@@H](NC(=O)/C(=N\OCC(=O)O)c3csc(N)n3)[C@H]2SC1 | 7.32% (inactive)
89 | C=C(C)C(=O)Nc1cccc(C2=NOC3(C2)C[C@H](C(N)=O)N(C(=O)C(c2ccccc2)c2ccccc2)C3)c1 (some centres undefined) | -0.25% (inactive)
90 | O=C(CCN1C(=O)C2C3C=CC(C3)C2C1=O)Nc1ccccc1F (centres undefined) | 1.81% (inactive)
91 | COc1ccc(-n2c(SCC(=O)Nc3sc4c(c3C#N)CCCC4)nnc2-c2ccc(O)cc2)cc1 | 1.12% (inactive)
92 | O=C(Nc1nc(-c2ccco2)c(-c2ccco2)s1)c1ccco1 | 6.11% (inactive)
93 | COc1ccc(/C=C2\SC(=N)N(c3ccc(F)cc3)C2=O)cc1 | 2.19% (inactive)
94 | NC(CSC(c1ccccc1)(c1ccccc1)c1ccc(-c2ccccc2)cc1)C(=O)O (centres undefined) | 5.09% (inactive)
95 | NC1=CC(=O)C(=O)c2cccnc21 | 34.8% (active)
96 | CCc1ccc(NC(=O)CS(=O)CC(=O)NCCCc2ccccc2)cc1 (centres undefined) | 2.85% (inactive)
97 | Cc1ccc(-c2cc(C(=O)NCc3cn(C)nc3C)c3cc(Br)ccc3n2)cc1 | 2.74% (inactive)
98 | CCCCNC(=O)CCn1c(=O)c2ccccc2n(Cc2cc(C)ccc2C)c1=O | 1.75% (inactive)
99 | CCNC(=O)C1CCCN(C(=O)c2cc(F)ccc2C)CC1 (centres undefined) | 5% (inactive)
100 | COc1ccc(OC)c(NC(=O)c2cc(-c3cc(F)ccc3OCC3CCCO3)n[nH]2)c1 (centres undefined) | 7.7% (inactive)
101 | CCOC(=O)c1cccc(NC(=O)C2CCCN(S(=O)(=O)c3cnc[nH]3)C2)c1 (centres undefined) | 2.94% (inactive)
102 | CCN1C(=O)c2cccc3c(N)ccc1c23 | 6.17% (inactive)
103 | O=C(CSc1nc2ccccc2c(=O)[nH]1)Nc1nc(-c2ccc(Br)cc2)cs1 | 1.36% (inactive)
104 | O=C(COc1ccc([N+](=O)[O-])cc1)Nc1ccc(N2CCCC2)cc1 | 4.14% (inactive)

Source: PubChem BioAssay AID602387 (Sanford-Burnham Center for Chemical Genomics, 2012)
